Data: PubChem BioAssay AID1159580 (chemical genetic matrix, 2015)
Hit rate of the full screen: of about 5,500 compounds, about 2,000 (36%) were called active. Not shown: some 18% with an inconclusive outcome. Rule as the data show it: active = normalized growth mostly below about 0.91 (no sharp cut-off); inconclusive = no clear call, values can overlap the other calls; inactive = mostly above about 0.92. Some of the results follow.

Test: chemical genetic growth profiling, strain panel (AID 1159580);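 also: tested at 20 µM; growth read once vehicle control cultures reached saturation at 30 °C; 1 = growth at the plate median or of vehicle wells; lower values mean less growth of the strain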
Details: S. cerevisiae deletion strains, growth OD
[1] = locus YHR030C, strain SLT2, hits give low values
[2] = locus YJL095W, strain BCK1, hits give low values

Measured: normalized growth

COC1C(O)C(C)OC(O[C@H]2CC[C@]3(C=O)C4C(CC[C@]3(O)C2)[C@@]2(O)CC[C@H](C3=CC(=O)OC3)[C@@]2(C)C[C@H]4O)C1O (stereo partly drawn)
inactive: [1] 1.07 | locus YHR079C, strain IRE1, hits give low values 1.08 | [2] 1.04 | locus YJR066W, strain TOR1, hits give low values 0.979 | locus YLR113W, strain HOG1, hits give low values 0.968 | locus YNL183C, strain NPR1, hits give low values 0.988 | locus YOR231W, strain MKK1, hits give low values 1.01 | locus YPL256C, strain CLN2, hits give low values 1.12

CC12CCC3C(CCC4(O)CC(O)CCC34/C=N/NC(N)=O)C1(O)CCC2C1=CC(=O)OC1 (stereo not drawn)
inactive: locus YBR021W, strain FUR4, hits give low values 1.05 | locus YBR229C, strain ROT2, hits give low values 1.02 | locus YCL029C, strain bik1, hits give low values 0.999 | locus YDL035C, strain GPR1, hits give low values 1.05 | locus YDL074C, strain BRE1, hits give low values 1.05 | locus YDL101C, strain DUN1, hits give low values 1.01 | locus YDL185W, strain tfp1, hits give low values 0.998 | locus YDL192W, strain arf1, hits give low values 1.01 | locus YDR101C, strain arx1, hits give low values 1.01 | locus YDR162C, strain NBP2, hits give low values 1.02 | locus YDR318W, strain mcm21, hits give low values 0.985 | locus YDR388W, hits give low values 0.985 | locus YDR502C, strain sam2, hits give low values 0.974 | locus YER110C, hits give low values 0.963 | locus YER155C, strain BEM2, hits give low values 1 | locus YER167W, strain BCK2, hits give low values 1.02 | locus YGL078C, strain dbp3, hits give low values 0.983 | locus YGL086W, strain mad1, hits give low values 0.991 | locus YGL248W, strain PDE1, hits give low values 1 | locus YGR078C, strain PAC10, hits give low values 0.991 | locus YGR135W, strain pre9, hits give low values 0.957 | locus YGR252W, strain gcn5, hits give low values 0.98 | [1] 1.01 | locus YHR079C, strain IRE1 (second series), hits give low values 0.988 | locus YHR094C, strain hxt1, hits give low values 0.979 | locus YHR129C, strain ARP1, hits give low values 1.01 | locus YHR200W, strain rpn10, hits give low values 0.994 | locus YIL066C, strain RNR3, hits give low values 1.04 | locus YIL073C, strain SPO22, hits give low values 1.01 | locus YIL125W, strain kgd1, hits give low values 0.992 | locus YIR030C, strain dcg1, hits give low values 0.994 | [2] 1 | locus YJL134W, strain LCB3, hits give low values 1.01 | locus YJL168C, strain set2, hits give low values 0.991 | locus YJL187C, strain SWE1 (second series), hits give low values 0.999 | locus YKL009W, strain mrt4, hits give low values 1.03 | locus YKL068W, hits give low values 0.987 | locus YKL085W, strain MDH1 (second series), hits give low values 0.994 | locus YKL085W, strain MDH1, hits give low values 0.994 | locus YKR001C, strain vps1, hits give low values 0.996 | locus YLR039C, strain RIC1, hits give low values 1.06 | locus YLR058C, strain SHM2, hits give low values 1.02 | locus YLR102C, strain apc9, hits give low values 0.985 | locus YLR262C, strain YPT6, hits give low values 1.05 | locus YLR268W, strain sec22, hits give low values 1.02 | locus YLR371W, strain rom2, hits give low values 0.994 | locus YLR418C, strain cdc73, hits give low values 0.975 | locus YML016C, strain PPZ1, hits give low values 1.02 | locus YML032C, strain rad52, hits give low values 1 | locus YML124C, strain tub3, hits give low values 0.986 | locus YMR078C, strain ctf18, hits give low values 0.981 | locus YMR223W, strain ubp8, hits give low values 0.975 | locus YMR307W, strain GAS1, hits give low values 1.08 | locus YNL067W, strain RPL9B, hits give low values 0.986 | locus YNL153C, strain GIM3, hits give low values 0.991 | locus YNL233W, strain BNI4, hits give low values 0.987 | locus YNL250W, strain rad50, hits give low values 0.985 | locus YNL271C, strain bni1, hits give low values 0.994 | locus YNL298W, strain CLA4, hits give low values 0.983 | locus YNL307C, strain MCK1, hits give low values 0.986 | locus YNR052C, strain pop2, hits give low values 0.98 | locus YOL012C, strain htz1 1.29 | locus YOL147C, strain pex11, hits give low values 0.986 | locus YOR061W, strain CKA2, hits give low values 1.04 | locus YOR069W, strain VPS5, hits give low values 1 | locus YOR136W, strain idh2, hits give low values 0.98 | locus YOR144C, strain elg1, hits give low values 0.989 | locus YOR184W, strain ser1, hits give low values 1.03 | locus YOR316C, strain cot1, hits give low values 0.987 | locus YPL241C, strain CIN2, hits give low values 1.01 | locus YPR119W, strain clb2, hits give low values 0.983 | locus YPR141C, strain kar3, hits give low values 0.994 | locus YPR163C, strain tif3, hits give low values 0.989 | locus YPR167C, strain met16, hits give low values 0.978 | strain wtn01, hits give low values 1.01
